Screening data (PubChem BioAssay)
This is one part of a sample in which hits are shown more often than they occur.
VDR inh: inhibitors of human vitamin D receptor. P11473. VDR-SRC2-3 peptide fluorescence polarization, 2 h. Potency, µM, without a hit: max response, negative = inhibition, hits mostly inhibitors. 400,000 tested, 0.93% active. AID 504847; note: % is set by controls: 0 for no effect and ±100 for the full control effect
Target sequence (P11473 whole entry, looked up): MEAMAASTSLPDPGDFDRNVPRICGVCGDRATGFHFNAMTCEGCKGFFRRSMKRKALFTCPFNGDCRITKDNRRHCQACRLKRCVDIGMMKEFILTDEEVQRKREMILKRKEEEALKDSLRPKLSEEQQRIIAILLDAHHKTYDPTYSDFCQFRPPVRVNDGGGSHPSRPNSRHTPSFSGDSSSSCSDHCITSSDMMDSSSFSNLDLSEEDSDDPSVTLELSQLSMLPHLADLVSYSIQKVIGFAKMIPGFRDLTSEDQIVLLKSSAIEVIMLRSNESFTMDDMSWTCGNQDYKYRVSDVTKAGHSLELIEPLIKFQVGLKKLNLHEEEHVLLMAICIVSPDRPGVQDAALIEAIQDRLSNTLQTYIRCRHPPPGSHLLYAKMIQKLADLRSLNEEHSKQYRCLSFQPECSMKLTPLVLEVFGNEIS
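Fluorescence polarization assay measuring small-molecule disruption of VDR binding to the coregulator peptide SRC2-3. Compounds were pin-transferred (23 nl) into the reagent mix and incubated 2 h at room temperature before reading.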
Glioma ERSR ind: inducers of ER stress response in human glioma cells | 420,000 tested, 0.02% active | U87-MG GRP78 promoter luciferase reporter, 16 h | Potency, µM, for the others: at the top dose activation, most hits filed as activators; note: series mostly up to about 76 µM; % of control where 0% means no effect; nearly all actives have a fitted effect of over 35% in size
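Stably transfected U87-MG glioma cells carrying a GRP78-based luciferase sensor; 16 h compound incubation. Luminescence end-point read 10 min after Bright-Glo addition at room temperature.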
G9a inh: inhibitors of human histone lysine methyltransferase G9a; G9a H3K9 monomethylation, AlphaScreen, 2 h; Potency, µM (series often up to 102 µM), for inactives: top-dose activity, negative = inhibition, hits mostly inhibitors; 350,000 tested, 8.8% active; AID 504332; note: % is set by controls: 0 for no effect and ±100 for the full control effect; nearly all actives have a fitted effect of over 75% in size
Target sequence (Q96KQ7 913-1193 limits assumed): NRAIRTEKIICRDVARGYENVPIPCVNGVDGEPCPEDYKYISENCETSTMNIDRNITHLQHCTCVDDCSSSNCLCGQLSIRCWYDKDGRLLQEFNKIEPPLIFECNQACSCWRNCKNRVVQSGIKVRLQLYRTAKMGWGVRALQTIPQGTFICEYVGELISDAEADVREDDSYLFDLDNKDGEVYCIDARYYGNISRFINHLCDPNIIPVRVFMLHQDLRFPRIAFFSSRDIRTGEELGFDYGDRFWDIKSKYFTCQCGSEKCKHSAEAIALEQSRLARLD
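Using a bead-based AlphaScreen, monomethylated H3K9 product from 2 h room-temperature reactions (G9a 20 nM, peptide 500 nM, SAM 20 uM) was detected with 0.5 ug/mL rabbit anti-H3K9me1 antibody.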
12-LOX inh: blocks human arachidonate 12S-lipoxygenase; P18054; purified 12hLO, xylenol orange hydroperoxide absorbance; Potency, µM (top dose mostly 108 µM), for inactives: at the top dose activity change, negative = inhibition, hits mostly inhibitors; 580,000 tested, 1.1% active; note: % is set by controls: 0 for no effect and ±100 for the full control effect
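Hydroperoxide product was detected by ferrous iron/xylenol orange as the 573 to 405 nm absorbance ratio. Arachidonic acid at 40 uM (final) was turned over for 30 min at room temperature by 150 nM human 12hLO, pH 7.0 Hepes buffer, after 15 min compound preincubation.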
Sfp inh: inhibitors of Bacillus subtilis Sfp phosphopantetheinyl transferase | Q9F4F7 | Biochemical Sfp PPTase activity, qHTS | Potency, µM, for inactives: largest response in the series, negative = inhibition, usual class: inhibitors | 310,000 tested, 3.5% active | AID 1490;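 note: the enzyme is Sfp with the accession as filed and its product quenches rhodamine fluorescence; 0% = enzyme reaction without inhibitor and -100% = no enzyme wells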
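Fluorescence-quenching assay: 15 nM Sfp-PPTase preincubated 15 min at room temperature with compound, then 5 uM rhodamine-CoA and 12.5 uM BHQ-2-labelled YbbR peptide added. Fluorescence (ex 525/em 598 nm) read at start and after 30 min; difference gives rate.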
Numbers without * were called inactive; u = inconclusive; x = no result given; ! = a repeat was not active; [ ] = remark or other dose. Calls come from the whole dose curve; as a rule, active = well fitted curve in the direction sought with a large enough effect; inconclusive = small, poorly fitted or top-dose-only effect, or another doubt; inactive = no such curve, though single readings can be large; an effect the other way counts as inactive or inconclusive. Potency is the fitted concentration of half-maximal effect.

SMILES	VDR inh	Glioma ERSR ind	G9a inh	12-LOX inh	Sfp inh
CCCNC(=O)Cc1csc2nc(C)c(-c3cc(C)n(-c4ccc(C(C)C)cc4)n3)c(=O)n12	x	x	x	30.2%	x
COC(=O)c1ccc2c(c1)nc1n2[C@@H](CNCc2ccc(F)c(F)c2)COC1	x	x	x	5.1%[176 µM]	x
C/C(=N/Nc1ccc([N+](=O)[O-])cc1)c1ccncc1	x	x	x	35.5µM*	x
Cc1ccc(NC(=O)COC(=O)CCc2nc3ccccc3c(=O)[nH]2)cc1Cl	0.6%	1.0%	35.5µM*	-7.1%	8.6%
O=C(NN=Cc1ccc(F)cc1)c1cccc(S(=O)(=O)N2CCCC2)c1	-1.6%	3.7%	x	15.8µM*	x
CCOc1ccc(-n2nc3ccc(NC(=O)Cc4ccccc4)cc3n2)cc1	21.8%	-10.4%	-36.2%[59 µM]	-25.7%	x
CC(/C=C/C(=O)NO)=C\[C@@H](C)C(=O)c1ccc(N(C)C)cc1	u	u	15.8µM*!	x	11.2%
CCCCCC(=O)OCC	x	x	x	1.3%[176 µM]	x
CCOc1ccc(Nc2nc(Cc3nnc(SCC(=O)NC4CCCCC4)n3C)cs2)cc1	-0.4%	-3.7%	-7.9%[12.7 µM]	20.7%	-7.7%
CCOC(=O)COc1ccccc1/C=C(/C#N)c1nc2ccc(C)cc2[nH]1	x	x	x	-2.2%	x
N#C/C(=C\c1ccc(O)c(Cl)c1)c1nc2ccccc2[nH]1	x	x	x	-4.2%	x
COc1cccc(CNC(=O)CN(C)S(=O)(=O)c2ccc3[nH]c4c(c3c2)CCCC4)c1	9.6%	-2.9%	12.6µM*	-25.8%	x
O=C(/C=C/c1ccccc1)Oc1ccccc1C(=S)N1CCOCC1	3.5%	-0.3%	50.1µM*	-1.4%	-5.6%
Cc1ccc2nc(-c3ccccc3)cc(C(=O)N3CCN(C(=O)c4ccco4)CC3)c2c1	x	x	x	-6.1%	x
O=C(Nc1nonc1-c1ccc2c(c1)CCCC2)c1cc(=O)c2ccc(Br)cc2o1	x	x	x	-19.8%	x
CCSc1sccc1C1C(C#N)=C(N)N(c2cccnc2)C2=C1C(=O)CC(C)(C)C2 (stereo not drawn)	2.4%	-2.9%	u	-19.5%	-16.2%
CCC(=O)Nc1cccc(NC(=S)NC(=O)c2ccc(C)cc2)c1	-5.6%	2.1%	x	-19.8%	u
CCOC(=O)c1c(NC(=O)c2ccc(C)cc2)sc2c1CC(C)(C)OC2	-20.9%	-6.7%	15.8%[12.7 µM]	-16.7%	25.1µM*
COc1c(O)cc(O)cc1O	4.6%	-0.9%	-27.5%[2.33 µM]	x	4.0%
COc1cc(NC(=O)CN(C)S(=O)(=O)c2ccc3[nH]c4c(c3c2)CCCC4)cc(OC)c1OC	7.4%	-2.2%	u	-24.0%	x
O=c1[nH]c(C(Cl)Cl)nc2sc3c(c12)CCN(Cc1ccccc1)C3	-25.7%	-3.8%	8.91µM*	u	-10.8%
NC(=S)N/N=C1\c2ccccc2-c2c(C(=O)O)cccc21	-23.0%	-2.7%	28.2µM*	31.6µM*	79.4µM*
Cc1ccc(-n2nc(C(=O)c3ccccc3)n3c(=O)c(Cc4ccccc4)nnc23)cc1	-19.8%	-3.3%	x	-12.2%	x
CC(C)(C)C(=O)C1C(C(C)(C)C)=CC(c2ccccc2)=CC1(C)c1ccccc1 (stereo not drawn)	x	x	x	0.6%	x
Cc1ccc(C2=NN(C(=O)CCC(=O)O)C(c3cn(-c4ccccc4)nc3-c3ccc(C)cc3)C2)cc1 (stereo not drawn)	60.0%	-3.3%	u	-27.7%	89.1µM*
SMILES	VDR inh	Glioma ERSR ind	G9a inh	12-LOX inh	Sfp inh
NS(=O)(=O)c1ccc(N/N=C/c2ccc(F)c(F)c2)c([N+](=O)[O-])c1	x	x	x	6.6%	x
O=C1NCCCCCCN(C(=O)CCC2CCCC2)[C@H]2CCC[C@@H]12	x	x	x	10.4%	x
CCCc1cc(=O)n2nc(N(C)CC(=O)Nc3cccc(F)c3)sc2n1	x	x	x	-6.0%	x
COc1ccc(CCn2c(N)c(C(=O)NCc3ccco3)c3nc4ccccc4nc32)cc1OC	24.4%	-5.2%	-11.8%[59 µM]	-23.5%	44.7µM*
CC1(c2ccccc2Cl)NC(=O)N(CC(=O)Nc2ccc(N3CCOCC3)cc2)C1=O (stereo not drawn)	-17.9%	0.8%	x	0.0%	x
COc1ccc(C2=NC(c3ccc(Cl)cc3)C(c3ccc(Cl)cc3)N2C(=O)N2CCNC(=O)C2)c(OC(C)C)c1 (stereo not drawn)	50.1µM*	3.0%	x	x	-22.1%
CC1(C)Cc2c(sc(NC(=O)C(=O)N3CCCC3)c2C(N)=O)CO1	-12.7%	-0.5%	50.1µM*	-0.2%	-28.8%
O=C(CCCCCn1c(=O)c2sccc2n(Cc2ccc(Cl)cc2)c1=O)NCc1ccc2c(c1)OCO2	89.1µM*	-1.5%	-1.1%[59 µM]	-26.4%	x
CC(NC(=O)c1ccc(-c2nnc3ccc(NC(=O)C4CCC4)cn23)cc1)c1cccs1 (stereo not drawn)	x	x	x	1.9%	x
Cc1ccc(N(Cc2ccccc2)C(=O)c2cccs2)cc1	x	x	x	-7.4%	x
COC(=O)[C@H](CC(C)C)NC(=O)Nc1ccc2oc(-c3cccnc3)nc2c1	x	x	x	-11.0%	x
CCC1(c2ccccc2)NC(=O)N(CC(=O)Nc2cc(Cl)ccc2N2CCN(C)CC2)C1=O (stereo not drawn)	6.9%	-5.4%	-3.4%[12.7 µM]	230.3%	x
COc1ccc(C2c3ccc4ccccc4c3Oc3ncn4nc(Cc5ccccc5)nc4c32)cc1OC (stereo not drawn)	16.2%	-0.9%	7.08µM*	12.1%	1.8%
Cc1ccccc1Nc1c(-c2ccc(O)cc2)nc2c(C)cccn12	-20.9%	-2.4%	u	u	x
O=C(NC(=S)NCCC1=CCCCC1)c1ccco1	-2.8%	2.3%	-0.2%	44.7µM*	-3.3%
CCCc1nnc(NC(=O)NCC(O)c2ccc(F)cc2)s1 (stereo not drawn)	x	x	x	15.2%	x
CCc1ccc(NC(=O)N2CCC(OC3CCN(S(C)(=O)=O)CC3)CC2)cc1	x	x	x	44.7%	x
CCN(CC)c1ccc2c(-c3ccc(S(=O)(=O)O)cc3S(=O)(=O)[O-])c3ccc(=[N+](CC)CC)cc-3oc2c1	39.8µM*	-10.7%	39.8µM*	x	89.1µM*
O=C(NC1CCCCCC1)C1CCC(Cn2cnnn2)CC1 (stereo not drawn)	x	x	x	53.3%	x
O=S(=O)(c1ccc2ccccc2c1)n1nc(-c2ccco2)nc1NCc1ccc(F)cc1	2.3%	0.3%	17.8µM*	-29.4%	x
CCCNC(=O)c1ccc(C2SCC(=O)N2CCc2ccccc2)cc1 (stereo not drawn)	-14.4%	-0.8%	44.7µM*	-17.4%	-0.7%
Cc1cccc(C(C)C)c1NC(=O)C1CN(S(=O)(=O)c2ccccc2)CCN1S(=O)(=O)c1ccccc1 (stereo not drawn)	0.9%	-3.6%	70.8µM*	-1.1%	10.4%
CN1CCN(c2ccc(NC(=O)c3cccc(OCc4ccccc4)c3)cc2)CC1	68.5%	-6.8%	15.8µM*	0.0%	-14.7%
